# Bioassay records (PubChem)
# Vaccinia mCherry – inhibitors of vaccinia virus infection (mCherry reporter signal) | Vaccinia virus mCherry reporter infection, fluorescence | Potency, µM (titrated, usually from 36.5 µM), without a hit: top-dose activity change, negative = inhibition, hits mostly inhibitors | 310,000 compounds, 0.63% hits | AID 720579; calls by dose curve; tested in A549 cells; note: potency is the fitted concentration of half-maximal effect; nearly all actives have a fitted effect of over 35% in size
# Marburg entry inh – inhibitors of Marburg virus binding or cell entry | AID 540276 | Potency, µM (top dose mostly 37.8 µM), inactives show at the top dose activity change, negative = inhibition, actives largely listed as inhibitors | Marburg virus pseudotyped entry inhibition, cell reporter | 300,000 compounds, 1.8% hits; calls by dose curve; tested in HEK293 cells; note: potency is the fitted concentration of half-maximal effect
# LASV entry inh – inhibitors of Lassa virus binding or cell entry | Lassa virus pseudotype entry inhibition, cell reporter | Potency, µM (top dose mostly 37.9 µM), for the others: top-dose activity change, negative = inhibition, actives largely listed as inhibitors | 300,000 compounds, 1.2% hits | AID 540256; calls by dose curve; tested in HEK293 cells; note: potency is the fitted concentration of half-maximal effect; nearly all actives have a fitted effect of over 50% in size
# HCMV inh – inhibitors of human cytomegalovirus; HFF cells, HCMV-luciferase reporter, 72 h; stronger effect = lower value; activity change, negative = inhibition, % at 57.5 µM; 410,000 compounds, 4.5% hits; in the data active = activity change below about -60%; inconclusive = no clear call, values can overlap the other calls; inactive = above about -39%
#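 Compounds were evaluated in HFFs infected with an HCMV luciferase reporter virus (MOI 1 PFU/cell). Luciferase in lysates collected 72 h post infection served as the replication measure.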
# VACV Venus inh – inhibitors of vaccinia virus (Venus reporter); 330,000 compounds, 0.46% hits; Potency, µM (series often up to 36.5 µM), inactives show at the top dose activity change, negative = inhibition, actives largely listed as inhibitors; Vaccinia virus Venus reporter expression, fluorescence; AID 720580; calls by dose curve; tested in A549 cells; note: potency is the fitted concentration of half-maximal effect; nearly all actives have a fitted effect of over 30% in size
# FMDV inh – blocks foot and mouth disease virus; 410,000 compounds, 1.2% hits; AID 1159524; FMDV antiviral cell-based qHTS; Potency, µM (series often up to 57.9 µM), inactives show at the top dose activity change, negative = inhibition, most hits filed as inhibitors; calls by dose curve; tested in HEK293T cells; note: read-out not given here; potency is the fitted concentration of half-maximal effect; nearly all actives have a fitted effect of over 45% in size
# * = called active by the depositor; i = inactive; ? = inconclusive; · = no result shown; ! = a repeat was not active; [ ] = another dose, or the depositor's remark. In the library only some 6.5% were active in any assay of this set; here they are far more common. % is set by controls: 0 for no effect and ±100 for the full control effect.
SMILES,Vaccinia mCherry,Marburg entry inh,LASV entry inh,HCMV inh,VACV Venus inh,FMDV inh
COc1ccc(C2C(=O)N(C3CCCCCC3)CC(=O)N2CCc2ccc(OC)c(OC)c2)cc1 (stereo not drawn),-11%,·,?,-37,0%,-6%
Cn1c(N)c(C(=O)COC(=O)c2ccccc2C(=O)c2ccc(Cl)c([N+](=O)[O-])c2)c(=O)n(C)c1=O,?,11µM*,?,·,?,?
NC(=S)NN=Cc1nccc2c(N)cccc12,?,·,·,-39,?,38%
Cc1cc(Nc2cccc(C(F)(F)F)c2)nc2ccc(NC(=O)c3cccc(Cl)c3)cc12,-22%,·,-27%[46.1 µM],-104*,-22%,?
O=C(NCCc1cccc(F)c1)C1CCN(S(=O)(=O)c2ccccc2)CC1,·,·,·,-36,·,-16%
COc1cc(C2c3cc4c(cc3C(O)[C@H]3COC(=O)C23)OCO4)cc(OC)c1OC (stereo partly drawn),-18%,·,·,·,-20%,0%
COc1ccc(N2CCN(C(=O)c3ccc4c(=O)n(CCc5ccc(OC)c(OC)c5)c(=O)[nH]c4c3)CC2)cc1,-22%,11µM*,-26%,-37,-14%,28µM*
O=C(NN=Cc1c(O)ccc2ccccc12)c1ccc2c(c1)OCO2,·,·,·,-102*,·,20%
O=C(NC1CCCC1)C(c1ccc(F)cc1)N(C(=O)c1csnn1)C1CCCC1 (stereo not drawn),6%,3%[46.1 µM],-11%,3,3%,3%
Cc1ccccc1OCC(=O)Nc1ccc(C(=O)Nc2ccccc2C(=O)O)cc1,i,-8%[46.1 µM],5%[46.1 µM],-70*,6%,-1%
O=C(Nc1ccc(Br)cc1)c1ccc(F)c(S(=O)(=O)NCc2cccs2)c1,?,?,4µM*,-92*,?,-1%
COc1ccc(C(=O)Nc2ccc3c(c2)OCCO3)cc1,i,6.5µM*,5.2µM*,61,-8%,·
CC1(Cc2ccccc2OC(F)(F)F)C(=O)Nc2ccc(-c3ccsc3)cc21 (stereo not drawn),i,·,·,-75*,-13%,0%
Cc1ccc2c(c1)C(=O)C(=O)N2CCCOc1ccccc1C,·,·,·,-15,·,7%
CC1=CC2OC3CC4OC(=O)C=CC=CC(=O)OCCC(C)C(O)C(=O)OCC2(CC1)C4(C)C31CO1 (stereo not drawn),·,?,?,-98*,·,-22%
CC(C)OC(=O)/C(=C\c1cccc2ccccc12)NC(=O)c1ccccc1,-1%,?,?,12,0%,-7%
CC(=O)N1CCCC1c1nc2ccccc2n1Cc1cc(C)ccc1C (stereo not drawn),i,0%[46.1 µM],-1%[46.1 µM],-11,-4%,-9%
CCCN(CCC)CCCNC(=O)c1cc2c(-c3ccc(Cl)cc3)nn(C)c2s1,?,?,?,-89*,-22%,-23%
C/C(Cl)=C\Cn1c(O)c(N=NC(N)=S)c2cc(Br)ccc21,·,·,·,-109*,·,?
COc1ccc(-c2nccc3[nH]nc(-c4ccccc4)c23)cc1,·,·,·,-19,·,·
Cc1cc(C)c2nc(SCC(=O)Nc3ccccc3N3CCOCC3)c(C#N)cc2c1,-15%,-13%[46.1 µM],-3%,-17,-9%,-9%
CC1CCN(Cc2c(C(=O)N/N=C/c3cc(Cl)ccc3O)nnn2-c2nonc2N)CC1,5µM*,3.5µM*,?,-100*,?,-15%
Cc1ccc(S(=O)(=O)N2CCOCC2)cc1C(=O)OCC(=O)Nc1ccc2c(c1)OCO2,-7%,-2%,11%,19,-5%,-10%
C/C=C/COC(=O)c1[nH]c2c(c1C)C(=O)CC(c1ccco1)C2 (stereo not drawn),?,?,?,-65*,?,-5%
COc1ccc(OC)c(-c2ccnc(-n3ncc(C(=O)N(C)CCO)c3C3CC3)n2)c1,-6%,·,·,·,-7%,34%
SMILES,Vaccinia mCherry,Marburg entry inh,LASV entry inh,HCMV inh,VACV Venus inh,FMDV inh
O=[N+]([O-])c1cc(S(=O)(=O)Nc2ccc(Cl)cc2)ccc1N/N=C/c1ccncc1,?,?,-13%[46.1 µM],-102*,?,-8%
O=S(=O)(c1ccccc1F)N1CCN(CCc2ccccc2)CC1,-8%,?,-13%,-72*,-24%,?
O=S1(=O)N[C@H](Cc2ccccc2)COc2cc(N3CCCCC3)ccc21,·,·,?,23,·,·
CCCNC(=O)N1CCN(S(=O)(=O)c2ccc3c(ccn3C)c2)CC1,0%,·,5%[46.1 µM],-9,-2%,2%
COc1ccc(S(=O)(=O)N2CCC(C(=O)NCC3CCCO3)CC2)cc1Cl (stereo not drawn),i,?,19%[46.1 µM],8,-5%,24%
COC(=O)C1Cc2c([nH]c3ccccc23)C2CCC(=O)N12 (stereo not drawn),i,·,·,-2,-7%,-6%
O=C(Cn1cnc2ccccc21)N/N=C/C(Br)=C/c1ccccc1,?,-19%,-18%,-66*,?,?
COC(=O)c1cc(S(=O)(=O)NCC2CCN(Cc3cccc(F)c3)CC2)c[nH]1,-11%,·,12%[46.1 µM],-37,4%,-13%
C=CCOc1ccc2nc(NC(=O)OC)[nH]c2c1,·,?,?,?,·,35%
COc1cc(C2CC(=O)c3c([nH]c(C(=O)OCCOC(C)C)c3C)C2)cc(OC)c1OC (stereo not drawn),-28%,?,?,-63*,-25%,11µM*
O=C(c1ccc2c(c1)OCO2)N1CCN(c2ccc(C(F)(F)F)cn2)CC1,-6%,0%,-9%,?,-26%,0%
Cc1cc(NC(=O)OC(C)(C)C)c(-n2nnnc2C(C(=O)c2ccc3c(c2)OCO3)N2CCCCC2)cc1C (stereo not drawn),·,·,·,-8,·,·
O=C(NCc1cccs1)O[C@H]1CC[C@@]23CCCN2C(=O)CCC[C@H]3[C@H]1Cc1ccccc1,·,·,·,-14,·,·
CN(C)S(=O)(=O)c1cccc(NC(=O)CSc2nc3c(cc2C#N)C(=O)CC(C)(C)C3)c1,?,?,?,-80*,?,20µM*
Cc1nc(NCCc2ccc(O)cc2)c2nnn(Cc3ccccc3)c2n1,-16%,?,-23%[46.1 µM],26,-18%,-23%
O=C(c1ccc2oc(CCCc3ccccc3)nc2c1)N1CCCC(CCCO)C1 (stereo not drawn),·,·,·,-61*,·,-16%
N#C/C(=C\c1ccc(-c2ccc(C(=O)O)cc2)o1)c1nc2ccccc2[nH]1,-6%,10µM*,?,52,13%,0%
CCC(C)Nc1nnc(SCC(=O)c2c(N)n(C3CC3)c(=O)[nH]c2=O)s1 (stereo not drawn),-16%,5%[46.1 µM],10%[46.1 µM],22,-9%,-2%
CC1=C(C(=O)Nc2cccc(C(=O)NC(C)C)c2)SCCO1,i,7%[46.1 µM],-18%[46.1 µM],-25,-11%,-8%
COc1cc(/C=C/C(=O)OCC(=O)c2ccc(OC(F)F)cc2)ccc1O,-19%,-38%,?,-37,-7%,32µM*
NC(=O)CC(NC(=O)Cc1ccc(Br)cc1)c1ccc(NCc2ccc(F)c(F)c2)c([N+](=O)[O-])c1 (stereo not drawn),18µM*,·,·,?,?,-24%
O=C(Nc1ccc(C(=O)N2CCN(c3ccccc3F)CC2)cc1)C1=CSCCO1,·,·,·,-61*,·,24%
CCN1CCN(c2ncnc3c2cnn3-c2cc(Cl)ccc2C)CC1,-14%,·,-23%[46.1 µM],-16,5%,0%
O=C(CCc1nc2ccccc2c(=O)[nH]1)N1CCN(C/C=C/c2ccccc2)CC1,·,-19%,0%,13,·,20µM*
